Results published in PubChem BioAssay (EPA / NIEHS).
The source made the active and inactive calls. Rule for the calls: active = hit-call score of the fitted dose curve at least 0.9, where 1 is the maximum; inactive = score below 0.9.

Assays:
[1] = ATG_E_Box_CIS: Attagene CIS-FACTORIAL HepG2 Assay for human Enhancer Box (E-box) (AID 2282936); conditions: HepG2 E-box cis-reporter transcription, actives raise or lower the signal
How it was run: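 HepG2 cells transiently transfected with multiplexed cis-element reporter units, dosed 24 h; reporter mRNA quantified by RT-PCR, 6-FAM labelling, HpaI digestion and capillary electrophoresis. E-box (USF1) signal fitted bidirectionally vs DMSO.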

[2] = ATG_M_61_CIS: Attagene CIS-FACTORIAL HepG2 Assay for M61 Transcription Factor (Internal Marker) (AID 2282937); conditions: HepG2 Attagene CIS-FACTORIAL M61 internal marker reporter; actives raise or lower the signal
How it was run: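 Using transiently transfected HepG2 liver cells, reporter transcript levels were assessed 24 h post-dosing by RT-PCR and capillary electrophoresis. Changes in either direction were fitted relative to DMSO controls.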

[3] = ATG_EGR_CIS: Attagene CIS-FACTORIAL HepG2 Assay for human Early Growth Response 1 (EGR1) (AID 2282938); conditions: HepG2 Attagene CIS-FACTORIAL EGR reporter mRNA; actives raise or lower the signal
How it was run: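 Fluorescent capillary-electrophoresis signal of reporter cDNA fragments serves as read-out. HepG2 cells bear transiently transfected cis-promoter reporter units and are exposed 24 h; gain- or loss-of-signal is fitted against DMSO.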

[4] = ATG_M_19_CIS: Attagene CIS-FACTORIAL HepG2 Assay for M19 Transcription Factor (Internal Marker) (AID 2282939); conditions: HepG2 Attagene CIS-FACTORIAL M19 internal marker reporter; actives raise or lower the signal
How it was run: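 Transfect HepG2 with MRTU reporter library → dose chemical, 24 h → isolate total RNA, reverse-transcribe with oligo(dT) → PCR, 6-FAM label, HpaI cut (2 h, 37 C) → capillary electrophoresis. Bidirectional fit vs DMSO.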

[5] = ATG_ERE_CIS: Attagene CIS-FACTORIAL HepG2 Assay for Estrogen Response Element (ERE) (AID 2282940); conditions: HepG2 ERE cis-reporter, Attagene RNA transcript; actives raise or lower the signal
How it was run: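 Transient MRTU transfection of human HepG2; cis-element promoters; 24 h dosing; total RNA → RT (oligo dT) → PCR → 6-FAM primer extension → HpaI digest → CE fluorescence. Bidirectional fit, DMSO baseline.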

[6] = ATG_Ets_CIS: Attagene CIS-FACTORIAL HepG2 Assay for human Erythroblast Transformation Specific (ETS) (AID 2282941); conditions: HepG2 ETS cis-reporter transcription, actives raise or lower the signal
How it was run: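 Steps: transfect HepG2 with multiple reporter units; treat compound 24 h; isolate RNA, DNase-treat, reverse-transcribe; PCR-amplify, label with 6-FAM, digest with HpaI; separate by capillary electrophoresis. Activity fitted both directions versus DMSO.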

[7] = target: Hepatocyte nuclear factor 3-beta (Homo sapiens) (UniProt Q9Y261); test: ATG_FoxA2_CIS: Attagene CIS-FACTORIAL HepG2 Assay for human Forkhead box A2 (FOXA2) (AID 2282942); conditions: HepG2 cis-reporter transcription factor activity, 24 h; actives raise or lower the signal
How it was run: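 Fluorescence signal of reporter cDNA fragments, separated by capillary electrophoresis, reflects endogenous transcription factor activity in transfected HepG2 after 24 h. Both increases and decreases fitted against DMSO.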

[8] = ATG_FoxO_CIS: Attagene CIS-FACTORIAL HepG2 Assay for human Forkhead box O (FoxO) (AID 2282943); conditions: HepG2 Attagene cis-reporter, FoxO element, mRNA; actives raise or lower the signal
How it was run: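 HepG2 cells transiently transfected with cis-element-driven reporter units report endogenous FoxO activity. After 24 h chemical exposure, reporter mRNA quantified by RT-PCR, fluorescent labeling, HpaI digestion and capillary electrophoresis; bidirectional fit versus DMSO.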

[9] = ATG_GATA_CIS: Attagene CIS-FACTORIAL HepG2 Assay for human GATA Binding Protein (AID 2282944); conditions: HepG2 GATA cis-element reporter, Attagene multiplex mRNA; actives raise or lower the signal
How it was run: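 Transient MRTU transfection, HepG2, 24 h compound exposure. Total RNA → oligo(dT) RT → PCR → 6-FAM primer extension → HpaI cut → CE. Bidirectional fit vs DMSO.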

[10] = ATG_GLI_CIS: Attagene CIS-FACTORIAL HepG2 Assay for human Zinc Finger Protein GLI1 (AID 2282945); conditions: HepG2, Attagene cis-factorial reporter mRNA, GLI element; actives raise or lower the signal
How it was run: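 Transiently transfected HepG2 cells report endogenous transcription factor activity via cis-element-driven reporter units. After 24 h compound exposure, reporter mRNA was measured by RT-PCR with capillary electrophoresis; bidirectional fitting against DMSO baseline.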

Measured: AC50

Sequence of Hepatocyte nuclear factor 3-beta (Homo sapiens) (Q9Y261 whole entry, looked up, the tested form may be a part): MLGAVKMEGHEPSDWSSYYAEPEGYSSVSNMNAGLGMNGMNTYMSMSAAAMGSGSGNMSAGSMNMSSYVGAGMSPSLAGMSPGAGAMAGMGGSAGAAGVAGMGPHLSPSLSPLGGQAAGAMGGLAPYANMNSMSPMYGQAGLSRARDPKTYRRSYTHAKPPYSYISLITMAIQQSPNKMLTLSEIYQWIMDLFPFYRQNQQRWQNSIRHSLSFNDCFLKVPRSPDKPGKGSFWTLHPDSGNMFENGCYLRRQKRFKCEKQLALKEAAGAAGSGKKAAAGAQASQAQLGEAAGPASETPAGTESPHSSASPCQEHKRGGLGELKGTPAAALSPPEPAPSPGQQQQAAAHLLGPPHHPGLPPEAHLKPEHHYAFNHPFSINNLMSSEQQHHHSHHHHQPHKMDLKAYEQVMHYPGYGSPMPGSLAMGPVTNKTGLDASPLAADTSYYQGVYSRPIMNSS

Nc1ccc(N)c(Cl)c1
active: [1] 33.5 µM | [5] 2.65 µM
inactive: all other assays above

CCOC(=O)NNc1nncc2ccccc12
active: [5] 60 µM
inactive: all other assays above

CC1(C)S[C@@H]2[C@H](NC(=O)COc3ccccc3)C(=O)N2[C@H]1C(=O)O
inactive: all assays above

O=[N+]([O-])C1(Br)COCOC1
active: [1] 61 µM
inactive: all other assays above

C=CC(C)(CCC=C(C)C)OC(=O)C(C)C (stereo not given)
active: [5] 32.1 µM
inactive: all other assays above

CCCNC(=O)NS(=O)(=O)c1ccc(Cl)cc1
inactive: all assays above

c1ccc(CCCc2ccncc2)cc1
active: [6] 155 µM
inactive: all other assays above

O=C1Nc2ccccc2C1(c1ccc(O)cc1)c1ccc(O)cc1
active: [1] 71.9 µM | [3] 71.7 µM | [6] 48.8 µM | [8] 100 µM | [10] 70.8 µM
inactive: all other assays above

N#[N+]c1ccc2c(S(=O)(=O)[O-])cccc2c1O
inactive: all assays above

CC(=O)OCC(=O)[C@@]12N=C(C)O[C@@H]1C[C@H]1[C@@H]3CCC4=CC(=O)C=C[C@]4(C)[C@H]3[C@@H](O)C[C@@]12C
active: [5] 34.2 µM
inactive: all other assays above

CCN(CCO)c1cccc(C)c1
inactive: all assays above

COC=O
inactive: all assays above

O=c1[nH]c(=O)c2[nH]c(=O)[nH]c2[nH]1
inactive: all assays above

C=CCCCCCCCCC(=O)OCCCC
inactive: all assays above

Cc1ccc(OC(=O)CC(C)C)cc1
inactive: all assays above

O=c1cc[nH]c(=S)[nH]1
inactive: all assays above

CC1=CC[C@H]2C[C@@H]1C2(C)C
inactive: all assays above

O=C1C=CC(=O)O1
inactive: all assays above

CC(C)c1ccc2c(C(C)C)cc(C(C)C)c(S(=O)(=O)O)c2c1
active: [5] 49.7 µM
inactive: all other assays above

CCCCCCCCCCOS(=O)(=O)O
inactive: all assays above

CCOC(=O)CC(C(C)=O)C(C)=O
inactive: all assays above

O=S(=O)(O)c1cc(S(=O)(=O)O)c2ccc3c(S(=O)(=O)O)cc(S(=O)(=O)O)c4ccc1c2c43
inactive: all assays above

CCCCC(CC)COC(=O)c1ccccc1 (stereo not given)
active: [5] 37.3 µM
inactive: all other assays above
